According to PubChem BioAssay (NCI):
The panel holds about 79,000 compounds, 15% with a hit somewhere; the sample as a whole holds those more often. A number with no mark means an inactive call. The source made the active and inactive calls. Rule as the data show it: active = growth inhibition above about 70%; inactive = the rest.

Key:
[1] = NCI Yeast Anticancer Drug Screen. Data for the rad50 strain (AID 155);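 also: 0% = growth of vehicle-only cultures of the same strain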; conditions: S. cerevisiae rad50 strain growth inhibition; at 50.0 µM; stronger effect = higher value
Method in brief: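 Growth of the mutant yeast was measured after compound exposure and referenced to vehicle-treated cultures.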

[2] = NCI Yeast Anticancer Drug Screen. Data for the mec2-1 strain (AID 157); conditions: S. cerevisiae mec2-1 strain, at 50.0 µM, stronger effect = higher value
Method in brief: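 Using mec2-1 yeast: add compound, measure growth, express inhibition versus vehicle-treated cultures.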

[3] = NCI Yeast Anticancer Drug Screen. Data for the sgs1 mgt1 strain (AID 161);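 also: 0% = growth of cultures given vehicle only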; conditions: S. cerevisiae sgs1 mgt1 strain, at 50.0 µM, stronger effect = higher value
Method in brief: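 Growth of a repair-deficient yeast mutant was monitored after compound treatment and expressed as inhibition relative to vehicle-treated cultures.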

[4] = NCI Yeast Anticancer Drug Screen. Data for the bub3 strain (AID 167); conditions: S. cerevisiae bub3 mutant strain, at 50.0 µM, stronger effect = higher value
Method in brief: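 Whole-cell yeast assay. The mutant strain was incubated with compounds, and growth inhibition was determined by comparison with vehicle-treated cells.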

[5] = NCI Yeast Anticancer Drug Screen. Data for the mlh1 rad18 strain (AID 175); conditions: S. cerevisiae mlh1 rad18 strain growth inhibition; at 50.0 µM; stronger effect = higher value
Method in brief: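 Steps: expose repair-defective yeast to compound; measure growth; express inhibition against vehicle-treated controls.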

[6] = NCI Yeast Anticancer Drug Screen. Data for the cln2 rad14 strain (AID 165);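 also: 0% = growth equal to vehicle treated cultures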; conditions: S. cerevisiae cln2 rad14 strain, at 50.0 µM, stronger effect = higher value
Method in brief: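 Yeast strain cln2 rad14, bearing defects in cell cycle control and DNA repair, serves as the test system; values reflect growth inhibition compared with vehicle.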

Compound: Clc1ccccc1CSc1cc(SCc2ccccc2Cl)nc(SCc2ccccc2Cl)n1
- growth inhibition [1]: -8%
- growth inhibition [2]: -2.75%
- growth inhibition [3]: -2.25%
- growth inhibition [4]: -7.3%
- growth inhibition [5]: 22%

Compound: O=C1NC2(O)C(=O)c3ccccc3C2(O)N1 (stereo not given)
- growth inhibition [1]: -8.65%
- growth inhibition [2]: -10.2%
- growth inhibition [3]: -27.9%
- growth inhibition [4]: -17.3%
- growth inhibition [5]: 0.55%

Compound: CCC(=O)Nc1cccc(OC(=O)NC2CCCCC2)c1
- growth inhibition [1]: 1.35%
- growth inhibition [2]: 13.1%
- growth inhibition [3]: 16.2%
- growth inhibition [4]: 20.2%
- growth inhibition [5]: 11.1%

Compound: C/C(CC/C(C)=N/NC(N)=O)=N/NC(N)=O
- growth inhibition [1]: 1.7%
- growth inhibition [2]: -3.5%
- growth inhibition [3]: -9.85%
- growth inhibition [4]: 21.9%
- growth inhibition [5]: -9.2%

Compound: CN(C)C=Nc1ccc([N+](=O)[O-])cc1
- growth inhibition [1]: -7.7%
- growth inhibition [2]: -2.65%
- growth inhibition [3]: -1.25%
- growth inhibition [4]: -0.6%
- growth inhibition [5]: -5.3%

Compound: c1ccc(C2=Nc3ccccc3N=C3CCCC32)cc1 (stereo not given)
- growth inhibition [1]: 45.2%
- growth inhibition [2]: 22.6%
- growth inhibition [3]: 3.3%
- growth inhibition [4]: 21.4%
- growth inhibition [5]: 58.7%

Compound: COC(=O)C1(C)CCCC2(C)C1CCC13OC(=O)C(C(C)C)(CC21)C3O (stereo not given)
- growth inhibition [1]: -3.6%
- growth inhibition [2]: -28.3%
- growth inhibition [3]: -10.8%
- growth inhibition [4]: -1.45%
- growth inhibition [5]: -28.8%

Compound: Nc1c(Cl)cccc1C(=O)c1ccccc1C(=O)O
- growth inhibition [1]: -9.8%
- growth inhibition [2]: 4.8%
- growth inhibition [3]: 5.4%
- growth inhibition [4]: 1%
- growth inhibition [5]: -3.15%

Compound: COC[C@H]1C(=O)NCC(=O)N2N=CCC[C@H]2C(=O)N(O)[C@H](C)C(=O)O[C@@H](C(C)C)[C@H](NC(=O)[C@@](C)(O)[C@]2(O)CC[C@@H](CC(C)C)[C@H](C)O2)C(=O)N2NCCC[C@@H]2C(=O)N1O
- growth inhibition [1]: 91.8% (active)
- growth inhibition [2]: 93.6% (active)
- growth inhibition [3]: 93.7% (active)
- growth inhibition [4]: 93.2% (active)
- growth inhibition [5]: 92.1% (active)

Compound: COc1ccc(/C=C/C(=O)c2ccc(Cl)s2)cc1
- growth inhibition [1]: -18.2%
- growth inhibition [2]: -4.75%
- growth inhibition [3]: -5.8%
- growth inhibition [4]: 20.4%
- growth inhibition [5]: -4.5%

Compound: CCCCC(=O)N/N=C/c1ccccc1OCC
- growth inhibition [1]: -7%
- growth inhibition [2]: 0.05%
- growth inhibition [3]: 0.6%
- growth inhibition [4]: -9.9%
- growth inhibition [5]: -7.6%

Compound: C=C(Br)CNC(=O)Nc1ccc(Cl)c(Cl)c1
- growth inhibition [1]: -0.3%
- growth inhibition [2]: 16.1%
- growth inhibition [3]: 21.4%
- growth inhibition [4]: 22.6%
- growth inhibition [5]: -86.2%

Compound: CC1CC(=O)Nc2ncccc2N1 (stereo not given)
- growth inhibition [1]: 5.75%
- growth inhibition [2]: -4.2%
- growth inhibition [3]: 4.2%
- growth inhibition [4]: 8.05%
- growth inhibition [5]: -9.45%

Compound: CC(C)(C)OC(=O)NC(CS(=O)(=O)O)C(=O)O (stereo not given)
- growth inhibition [1]: -39.1%
- growth inhibition [2]: -11.4%
- growth inhibition [3]: -2.4%
- growth inhibition [4]: 13%
- growth inhibition [5]: -15.3%

Compound: O=C1CSC(=S)N1.[Cu+2]
- growth inhibition [1]: -7.9%
- growth inhibition [2]: -9.5%
- growth inhibition [3]: 7.7%
- growth inhibition [4]: -4.5%
- growth inhibition [5]: 4.3%

Compound: COc1cccc([B-]23OCC[N+]2(CNC(=O)c2ccccc2O)CCO3)c1 (stereo not given)
- growth inhibition [1]: 29.6%
- growth inhibition [2]: 2.95%
- growth inhibition [3]: 12.9%
- growth inhibition [4]: -3.25%
- growth inhibition [5]: 19.4%

Compound: COC(=O)c1cc2c(cc1CC1Cc3cc4c(cc3C1=O)CCC4)CCC2 (stereo not given)
- growth inhibition [1]: -16.1%
- growth inhibition [2]: -42.3%
- growth inhibition [6]: 9.3%
- growth inhibition [4]: 19.6%
- growth inhibition [5]: 1.65%

Compound: COc1ccc(N2C(=O)CC(c3c[nH]c4ccccc34)C2=O)cc1 (stereo not given)
- growth inhibition [1]: -29.2%
- growth inhibition [2]: -37.1%
- growth inhibition [6]: 6.9%
- growth inhibition [4]: 13.8%
- growth inhibition [5]: -22.2%

Compound: COc1cc2c3c4c1OCc1c5c(cc(c1-4)CC3[N+](C)(C)CC2)OCO5 (stereo not given)
- growth inhibition [1]: 4.35%
- growth inhibition [2]: 6.3%
- growth inhibition [6]: 21.1%
- growth inhibition [4]: 11.1%
- growth inhibition [5]: -52.1%

Compound: CCCCCCCCCCCC(=O)NC(=S)Nc1ccc(C)c(C)c1
- growth inhibition [1]: 8.65%
- growth inhibition [2]: 58.2%
- growth inhibition [6]: -13.6%
- growth inhibition [4]: 57.5%
- growth inhibition [5]: 36.9%

Compound: O=C(O)CS(=O)(=O)Cc1ccccc1
- growth inhibition [1]: -12.7%
- growth inhibition [2]: -9.85%
- growth inhibition [6]: -60.6%
- growth inhibition [4]: -7.9%
- growth inhibition [5]: -6.5%

Compound: c1ccc(-c2cc(-c3ccccc3)nc(-c3ccccc3)c2)cc1
- growth inhibition [1]: -7.2%
- growth inhibition [2]: -4.05%
- growth inhibition [6]: -33%
- growth inhibition [4]: 9.65%
- growth inhibition [5]: 1.6%

Compound: CCOCCOC(=O)c1ccc(C(N)=NC)cc1
- growth inhibition [1]: 12.6%
- growth inhibition [2]: -1.2%
- growth inhibition [6]: -8.15%
- growth inhibition [4]: 6.05%
- growth inhibition [5]: 5.8%
